NR5A2 inv ag: suppresses constitutive activity of human LRH-1. O00482. HEK293T StAR-luciferase reporter, LRH-1 transfected, 24 h. inhibition, % at 3.6 µM. 360,000 tested, 0.13% active;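 active = inhibition above the mean inhibition of all tested compounds plus 3 SD, cut at about 73% in these data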
SRC1 inh: inhibitors of human steroid receptor coactivator 1 (SRC1); HEK293 GAL4-SRC1 luciferase reporter, luminescence; Q15788; inhibition, % at 3.6 µM; 360,000 tested, 0.12% active;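 active = inhibition above the campaign mean plus 3 SD, with each screening campaign given its own cutoff, cut at about 60% in these data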
NCOA2 inhibitor: inhibits human steroid receptor coactivator 2. HEK293 GAL4-SRC2 luciferase reporter, luminescence. inhibition, % at 9 µM. 370,000 tested, 0.17% active;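 active = inhibition above the mean inhibition of all tested compounds plus 3 SD, set per campaign, cut at about 52% in these data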
Target sequence (Q15596 whole entry, looked up, the tested form may be a part): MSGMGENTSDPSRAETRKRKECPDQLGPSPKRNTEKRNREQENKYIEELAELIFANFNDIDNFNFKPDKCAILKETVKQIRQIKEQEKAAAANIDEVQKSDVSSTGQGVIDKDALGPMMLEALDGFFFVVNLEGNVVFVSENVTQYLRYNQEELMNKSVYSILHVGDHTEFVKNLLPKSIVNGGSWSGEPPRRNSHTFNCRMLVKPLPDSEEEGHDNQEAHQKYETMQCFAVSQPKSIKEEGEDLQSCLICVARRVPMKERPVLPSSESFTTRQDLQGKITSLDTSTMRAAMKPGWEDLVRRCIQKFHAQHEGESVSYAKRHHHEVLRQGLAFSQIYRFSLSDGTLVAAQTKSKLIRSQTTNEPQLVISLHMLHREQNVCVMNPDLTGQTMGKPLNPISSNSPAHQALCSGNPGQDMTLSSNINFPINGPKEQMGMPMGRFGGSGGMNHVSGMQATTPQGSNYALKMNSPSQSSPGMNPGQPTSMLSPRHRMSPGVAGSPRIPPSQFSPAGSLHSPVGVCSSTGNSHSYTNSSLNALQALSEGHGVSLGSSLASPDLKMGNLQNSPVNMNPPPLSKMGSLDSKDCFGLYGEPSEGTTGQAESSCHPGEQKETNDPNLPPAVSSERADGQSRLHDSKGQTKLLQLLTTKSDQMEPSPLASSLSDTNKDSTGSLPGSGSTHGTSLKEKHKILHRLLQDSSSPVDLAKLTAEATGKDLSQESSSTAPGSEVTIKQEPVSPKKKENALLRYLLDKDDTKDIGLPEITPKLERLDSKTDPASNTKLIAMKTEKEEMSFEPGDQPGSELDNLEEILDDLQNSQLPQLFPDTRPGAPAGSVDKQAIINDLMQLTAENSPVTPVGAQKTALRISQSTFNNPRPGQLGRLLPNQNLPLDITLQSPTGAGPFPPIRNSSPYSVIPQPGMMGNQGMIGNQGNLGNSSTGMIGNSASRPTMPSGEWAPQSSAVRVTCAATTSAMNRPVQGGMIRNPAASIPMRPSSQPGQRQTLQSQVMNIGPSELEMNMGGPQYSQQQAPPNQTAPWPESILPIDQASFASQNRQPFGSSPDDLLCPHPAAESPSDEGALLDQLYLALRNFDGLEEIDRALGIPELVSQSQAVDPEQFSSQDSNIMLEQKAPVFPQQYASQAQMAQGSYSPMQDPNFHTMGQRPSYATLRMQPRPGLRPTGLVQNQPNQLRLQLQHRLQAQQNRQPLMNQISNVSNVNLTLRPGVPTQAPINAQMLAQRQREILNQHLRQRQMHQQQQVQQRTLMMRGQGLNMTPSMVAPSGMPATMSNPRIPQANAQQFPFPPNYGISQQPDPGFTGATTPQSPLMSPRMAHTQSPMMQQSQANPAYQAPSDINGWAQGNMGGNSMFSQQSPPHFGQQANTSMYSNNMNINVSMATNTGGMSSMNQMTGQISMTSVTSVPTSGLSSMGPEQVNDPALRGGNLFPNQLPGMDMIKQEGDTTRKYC
COUP-TFII inh: inhibitors of human COUP-TFII (NR2F2); 370,000 tested, 0.7% active; inhibition, % at 8.6 µM; HEK293T NGFI-A luciferase reporter, luminescence;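 active = inhibition above a per-plate cutoff, mean inhibition of test wells between control levels plus 3 SD, cut at about 38% in these data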;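 note: cells cotransfected with COUP-TFII expression vector driving the NGFI-A reporter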
SRC3 inh: inhibits human SRC3 coactivator. HEK293 GAL4-SRC3 luciferase reporter, luminescence. inhibition, % at 3.6 µM. AID 588352. 360,000 tested, 0.17% active. Q9Y6Q9;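 active = inhibition above a per-campaign cutoff, the mean of all compounds plus 3 SD, cut at about 60% in these data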;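 note: higher means less SRC3-driven luciferase light from the GAL4 reporter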
Numbers stand for hits; . = inactive; / = no result given. Rows were chosen to be rich in hits. Some 0.81% of all compounds tested hit in one or more screens of this group.

SMILES | NR5A2 inv ag | SRC1 inh | NCOA2 inhibitor | COUP-TFII inh | SRC3 inh
O=C(O)c1cc(N/N=C/c2ccc3c(c2)OCO3)ccc1Cl | . | . | . | . | .
Cc1cc(C(=O)CSc2nnc(-c3ccccc3)n2-c2ccccc2)c(C)n1-c1ncn[nH]1 | . | . | . | . | .
Cc1oc2cc3oc(=O)c(CCC(=O)N4CCC(C(=O)O)(c5ccccc5)CC4)c(C)c3cc2c1C | . | . | . | . | .
COc1ccc(C(=O)C(CN2CCOCC2)c2ccccc2)cc1 (stereo not drawn) | . | . | 55 | . | .
CC(C)(C)C(=O)/C(=C/c1ccc(Cl)cc1)n1cncn1 | . | . | 62 | . | 73
CC1CCCN(S(=O)(=O)c2cc(C(=O)NCc3ccco3)ccc2Cl)C1 (stereo not drawn) | . | . | . | . | .
O=C(Nc1ccc2snnc2c1)Nc1cccc2ccccc12 | . | . | . | . | .
O=C(Nc1nc(-c2ccccc2)cs1)C1CCCN(S(=O)(=O)c2ccccc2)C1 (stereo not drawn) | . | . | . | 44 | .
COc1ccc(OCC(=O)Nc2ccc(N3CCN(C(=O)c4ccco4)CC3)cc2)cc1 | . | . | . | . | .
C#CCN1C=CC(=O)[C@@H](OC(=O)Nc2ccc(C)cc2)[C@H]1c1ccccc1Br | . | . | . | . | .
Cc1cc(C(=O)O[C@@H]2CCC[C@@]3(C(=O)N(Cc4ccccc4)c4ccccc43)[C@H]2NC(=O)CCc2ccccc2)no1 | / | / | . | . | /
O=C(Cn1c(=O)c2cccn2c2cccnc21)NCCCN1CCN(c2ccccc2)CC1 | / | / | / | . | /
COc1ccc(/C=C2\SC(=S)N(CCCC(=O)Nc3ccc(O)cc3)C2=O)cc1 | . | . | 60 | . | .
O=C(N/N=C/c1c(O)ccc2ccccc12)c1cccc(C(F)(F)F)c1 | . | 70 | . | . | 74
COC(=O)C1=C(CN2CCCc3ccccc32)NC(=O)NC1c1ccc(F)cc1 (stereo not drawn) | 91 | 87 | 85 | 96 | 84
COc1ccc(-c2nc3ccc(C)cn3c2CC(C)(C)C)cc1OC | . | . | . | . | .
COc1cc(OC)cc(-c2cc3nc(C)c(CCC(=O)NC(C)CCc4ccco4)c(C)n3n2)c1 (stereo not drawn) | . | . | . | . | .
CCn1c(Oc2ccccc2F)nc2c1c(=O)n(C)c(=O)n2C | . | 68 | 59 | . | .
COc1ccc(-n2c(C(C)n3nc(C)c([N+](=O)[O-])c3C)n[nH]c2=S)cc1 (stereo not drawn) | . | . | . | . | .
COC(=O)C1CN(Cc2cn(CCOC(C)=O)nn2)CCS(=O)(=O)N1Cc1ccc(OC)cc1 (stereo not drawn) | / | / | . | . | /
COc1ccc(CNC(=O)C2CCN(C(=O)c3ccc(F)cc3)CC2)cc1OC | . | . | . | . | .
CCN(CC)c1ccc(/C=N/NC(=O)c2cccc(S(=O)(=O)Nc3ccccc3OC)c2)c(O)c1 | . | 73 | . | . | 81
COc1ccccc1NS(=O)(=O)c1ccc(-c2cnc(C3CC3)o2)cc1 | . | . | . | . | .
O=C1CCC[C@H]2C[C@H](NCc3ccc(F)cc3F)CC[C@]23CCCN13 | / | / | / | . | /
Cc1nn(CCC(=O)NNC(=O)Nc2ccc(Cl)cc2)c(C)c1[N+](=O)[O-] | / | / | . | . | /
SMILES | NR5A2 inv ag | SRC1 inh | NCOA2 inhibitor | COUP-TFII inh | SRC3 inh
CC1(C(=O)NS(=O)(=O)c2cccc(F)c2)CCN1C(=O)CCC1CCCC1 (stereo not drawn) | . | . | . | . | .
CNCCCOc1cc(C)cc(C)c1C | . | . | . | . | .
CCOc1ccc(NC(=O)Cn2c(=O)n(CCCC(=O)NC3CCN(Cc4ccccc4)CC3)c(=O)c3ccccc32)cc1 | . | . | . | . | .
Cc1ccnc2c1ccc1c(C)ccnc12 | 93 | 77 | / | / | 75
Cc1cccc(N=Nc2ccc(O)c3ncccc23)c1 | . | . | . | . | .
O=C(O)CCC(=O)Nc1cccc(-c2csc(-c3ccccc3)n2)c1 | . | . | 52 | . | .
Cc1onc(-c2ccccc2)c1C(=O)NC(=S)NNC(=O)c1ccccc1O | 90 | 64 | . | . | 76
CN(Cc1cnc2nc(N)nc(N)c2n1)c1ccc(C(=O)NC(CCC(=O)O)C(=O)O)c2ccccc12 (stereo not drawn) | . | 73 | . | . | 64
COC(=O)C1=C(CN2CCc3ccccc32)NC(=O)NC1c1cc(C)ccc1C (stereo not drawn) | . | . | . | . | .
Cc1cc(/C=C\c2ccc3cc(N(C)C)ccc3[n+]2C)c(C)n1-c1ccccc1 | 77 | . | / | / | 77
CCCCNC1=CC(=O)C(=O)c2ccccc21 | . | . | . | . | .
Cc1cc(C)c(NC(=O)CO/N=C2\CCCc3nonc32)c(C)c1 | . | . | . | . | .
CSc1nc2c(cc1C#N)CCC2 | . | . | . | . | .
O=C1CCCC/C1=C/Nc1cccc(C(F)(F)F)c1 | . | . | . | . | .
O=C(c1ccc(O)c(Br)c1)c1cc(Br)ccc1O | . | . | . | . | .
CC(=O)N1c2ccc(S(=O)(=O)N3CCCC(C(=O)Nc4ccc(C)cc4)C3)cc2CC1C (stereo not drawn) | . | . | . | . | .
Cc1cc([N+](=O)[O-])nn1CCCC(=O)Nc1ccc(Cl)cc1Cl | . | 62 | . | . | .
COc1ccc2c(c1)-c1c(ssc1=S)C(C)(C)N2C(=O)CSC1=NCCS1 | . | . | . | 52 | .
FC(F)(F)c1ccccc1Cn1ccc2ccc(-c3ccc4ccn(Cc5ccccc5C(F)(F)F)c4c3)cc21 | / | / | . | . | /
O=C(N/N=C/c1ccc(OC(F)F)cc1)c1ccc(Br)cc1 | . | . | . | . | .
Nc1nc(F)nc2c1ncn2[C@@H]1O[C@H](CO)[C@@H](O)[C@@H]1O | . | . | . | . | .
Oc1ccc(N=Nc2ccc3c(c2)OCCO3)c2ncccc12 | . | . | 57 | . | .
O=c1c2ccccc2nc(N/N=C/c2c(O)ccc3ccccc23)n1O | 84 | 67 | . | . | 74
Cc1ccc(-n2c(O)c(C=Nc3cc(C)on3)c3ccccc3c2=O)c(C)c1 | . | . | . | . | 67
O=C1NC(=O)C(c2ccc(F)cc2)N1 (stereo not drawn) | 89 | 90 | . | . | 89
SMILES | NR5A2 inv ag | SRC1 inh | NCOA2 inhibitor | COUP-TFII inh | SRC3 inh
Cc1ccc(NC(=O)CCN2CCCCC2)cc1 | . | . | 59 | . | .
O=C(NC1CCCCN(Cc2cccc(F)c2)C1=O)c1ccc(-c2ccccc2)cc1 (stereo not drawn) | / | / | . | . | /
NCC(=O)Nc1ccc(Cl)cc1C(=O)c1ccc[nH]1 | . | . | 56 | . | .
COCc1cc(N2CCNC[C@H]2C)ccc1N1CCS(=O)(=O)CC1 | / | / | . | . | /
CCCCn1c(CCl)nc2cc(S(=O)(=O)N3CCOCC3)ccc21 | . | . | 63 | . | .
CCCS(=O)(=O)NC(=O)C1(C)CCN(C(=O)CSc2ccccc2)C1 (stereo not drawn) | . | . | . | . | .
Cn1c(=O)c2c(nc(CN3CCOCC3)n2CC(=O)c2ccccc2)n(C)c1=O | 96 | . | . | . | .
O=C(N/N=C/c1c(O)ccc2ccccc12)c1[nH]ncc1Br | . | . | . | . | 67
CCc1c(OC(C)=O)c2ccccc2n(C)c1=O | . | . | . | . | .
N#Cc1cc2c(nc1SC1CC(=O)N(c3ccccc3)C1=O)CCC2 (stereo not drawn) | . | . | / | / | 77
